Screening results (PubChem)
Hits are enriched below; roughly 5.7% of the tested compounds scored in any of these assays.
DAX1 inh-1 – NR0B1 (DAX1) inhibition; inhibition, % at 6.75 µM; P51843; HEK293 Gal4-DAX1 luciferase reporter, luminescence; AID 504766; 340,000 tested, 0.99% active;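 active = inhibition above the mean over all tested compounds plus 3 SD, cut at about 4.2% in these data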;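 note: inhibition shows as a rise in luminescence from relieved DAX1 repression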
Target sequence (P51843 207-470 limits assumed): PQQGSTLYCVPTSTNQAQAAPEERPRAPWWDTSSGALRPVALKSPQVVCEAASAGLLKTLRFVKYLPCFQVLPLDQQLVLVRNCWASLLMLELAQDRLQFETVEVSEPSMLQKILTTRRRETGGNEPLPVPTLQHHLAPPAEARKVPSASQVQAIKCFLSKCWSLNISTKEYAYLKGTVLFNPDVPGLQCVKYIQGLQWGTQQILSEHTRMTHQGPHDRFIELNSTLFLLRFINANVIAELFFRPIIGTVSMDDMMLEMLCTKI
hgDAF-12 ag – hgDAF-12 agonism, primary luciferase screen; HEK293 GAL4-hgDAF12 UAS-luciferase reporter, agonist luminescence; normalized to butyrate control; activation, % at 6.8 µM; 370,000 tested, 1.8% active;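 active = activation above a cutoff set at the mean of all screened compounds plus 3 SD, cut at about 10% in these data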
DAX1 inh-2 – DAX1 (NR0B1) inhibition, primary screen | 370,000 tested, 1.1% active | inhibition, % at 6.8 µM | HEK293T StAR-luciferase reporter, SF-1/DAX-1 repression relief;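 active = inhibition above the mean over all tested compounds plus 3 SD, cut at about 3.6% in these data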;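 note: higher inhibition means more luminescence from relief of DAX-1 repression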
hcDAF-12 act – H. contortus DAF-12 activation, primary screen. HEK293 hcDAF-12 lit1-tk-luc reporter, luminescence; 0% DMSO, 100% Δ7-dafachronic acid. activation, % at 6.8 µM. 370,000 tested, 1.4% active;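 active = activation above the mean of all tested compounds plus 3 SD, cut at about 5.5% in these data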
ssDAF-12 act – activates DAF-12 receptor from parasite S. stercoralis. activation, % at 6.8 µM. 370,000 tested, 1% active. HEK293 ssDAF-12/GRIP1 lit1-tk-luc reporter, luminescence; % of 3 µM dafachronic acid response;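 active = activation above the mean over all tested compounds plus 3 SD, cut at about 0.9% in these data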
AHR act – human AHR activation. AID 2796. AHR-responsive luciferase reporter cells, luminescence. 320,000 tested, 2.5% active. activation, % at 5 µM; in the data active = activation above about 47%
DAX1 conf – NR0B1 (human) inhibition, confirmation; shares compounds with DAX1 inh-2; HEK293T StAR-promoter luciferase reporter, SF-1/DAX-1 repression; inhibition, % at 6.8 µM; 2,400 tested, 87% active; AID 652134;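 active = inhibition above the average of every tested compound plus 3 SD, cut at about 3.8% in these data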;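 note: active compounds raise luminescence by relieving repression of the StAR reporter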
Target sequence (P51843 whole entry, looked up): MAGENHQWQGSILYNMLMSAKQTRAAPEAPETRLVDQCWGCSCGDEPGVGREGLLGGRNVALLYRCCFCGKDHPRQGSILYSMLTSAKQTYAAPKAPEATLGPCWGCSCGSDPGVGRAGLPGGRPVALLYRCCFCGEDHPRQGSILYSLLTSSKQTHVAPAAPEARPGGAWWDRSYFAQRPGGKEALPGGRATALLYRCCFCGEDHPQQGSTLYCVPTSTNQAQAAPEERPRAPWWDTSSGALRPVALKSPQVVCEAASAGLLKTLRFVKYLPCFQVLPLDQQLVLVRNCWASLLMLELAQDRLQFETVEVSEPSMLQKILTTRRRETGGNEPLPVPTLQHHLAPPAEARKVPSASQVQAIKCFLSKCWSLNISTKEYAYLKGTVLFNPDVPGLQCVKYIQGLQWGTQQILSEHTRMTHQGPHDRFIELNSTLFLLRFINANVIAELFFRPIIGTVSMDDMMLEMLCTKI
SF1 mutant ctr – counter-screen for DAX1 inhibitors: nonselective inhibitors with SF-1 AF2 mutant; 2,400 tested, 78% active; HEK293 StAR-luciferase, luminescence; shares compounds with DAX1 inh-2; inhibition, % at 6.8 µM;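 active = inhibition above the mean of all tested compounds plus 3 SD, cut at about 3% in these data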
LXRb hcDAF ctr – counter-screen for hcDAF-12 agonists: agonists of human LXR-beta; HEK293 Gal4-LXR tk-luc reporter, luminescence, 24 h; normalized: DMSO 0%, positive control 100%; shares compounds with hcDAF-12 act; activation, % at 6.8 µM; 3,400 tested, under 10 active; AID 743027;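 active = mean percent activation of the reporter above a cutoff set as the average over tested compounds plus their standard deviation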
hcDAF12 conf – hcDAF-12 agonism, confirmation assay; shares compounds with hcDAF-12 act; HEK293 hcDAF-12 lit1-tk-luc reporter, luminescence; % of Δ7-dafachronic acid response; activation, % at 6.8 µM; 3,400 tested, 61% active;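 active = mean activation across triplicate tests above the threshold derived from the earlier primary screen, cut at about 5.5% in these data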
hgDAF12 conf – confirmation of H. glycines DAF-12 agonists | HEK293 GAL4-hgDAF12 luciferase reporter, agonist mode; percent of butyrate response | 3,300 tested, 80% active | shares compounds with hgDAF-12 ag | AID 743050 | activation, % at 6.8 µM;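 active = mean activation over triplicate wells above the hit cutoff derived from the earlier primary screen, cut at about 11% in these data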
LXR ag 2 – activates human LXR-beta, counter-screen for DAF-12 agonists | shares compounds with hgDAF-12 ag | HEK293 Gal4-LXR luciferase reporter, 24 h | activation, % at 6.8 µM | 3,300 tested, under 10 active | AID 743051;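 active = mean activation of the triplicate above a set limit carried over from the primary screen, none filed active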
Large screens that a line does not name were inactive (follow-up assays come after a bar, where shown).

Cc1c(OCC(=O)NCC(O)c2ccccc2)ccc2c3c(c(=O)oc12)CCC3 (stereo not given)	none
COC(=O)c1sc2ncccc2c1OCc1c(Cl)cccc1Cl	none
COc1ccc(C2=C(C=O)Cc3ccccc3O2)cc1	none
CN[C@H]1C[C@H]2c3cc(-c4ccccc4)ccc3CCN2C(=O)[C@H]1[C@H](C)O	none (no result: AHR act)
Cc1ccc(O)c(-c2cc(C(=O)Nc3cccnc3)[nH]n2)c1	DAX1 inh-1 7.0, hgDAF-12 ag 19, DAX1 inh-2 4.8, AHR act 60 | DAX1 conf 13 | SF1 mutant ctr 6.2 | hgDAF12 conf 13 | LXR ag 2 inactive
COc1cc2c(=O)n(CC3CCCO3)c(=O)n(CC(=O)Nc3ccccc3)c2cc1OC (stereo not given)	none
C[C@H](CO)N1C[C@H](C)[C@@H](CN(C)Cc2ccc(Oc3ccccc3)cc2)Oc2cc(Br)ccc2S1(=O)=O	none (no result: AHR act)
C/C(=N\Nc1cccc2cccnc12)c1ccc[nH]1	hgDAF-12 ag 20, DAX1 inh-2 7.5, hcDAF-12 act 10, ssDAF-12 act 1.3, AHR act 51 | DAX1 conf 14 | SF1 mutant ctr 5.2 | LXRb hcDAF ctr inactive | hcDAF12 conf 9.9 | hgDAF12 conf 18 | LXR ag 2 inactive
O=C(Nc1ccc(S(=O)(=O)Nc2ccc(Cl)cc2)cc1)C1CCCO1 (stereo not given)	none
COc1ccc2c(c1)CCCC21NC(=O)N(CC(=O)c2cc(F)ccc2F)C1=O (stereo not given)	none
O=C(Cc1ccc(F)cc1)Nc1nnc(-c2ccc(F)cc2)o1	none
Clc1ccc(-c2csc(NCC3CCCO3)n2)cc1 (stereo not given)	hgDAF-12 ag 15, DAX1 inh-2 5.1, ssDAF-12 act 0.9 (no result: DAX1 inh-1, AHR act) | DAX1 conf 7.8 | SF1 mutant ctr 4.3 | hgDAF12 conf 13 | LXR ag 2 inactive
O=C(Nc1ccccc1O)c1ccc(NS(=O)(=O)c2cccc3cccnc23)cc1	DAX1 inh-1 18, hgDAF-12 ag 84, DAX1 inh-2 54, hcDAF-12 act 19, ssDAF-12 act 2.3 | DAX1 conf 91 | SF1 mutant ctr 38 | LXRb hcDAF ctr inactive | hcDAF12 conf 13 | hgDAF12 conf 89 | LXR ag 2 inactive
C[C@H](NC(=O)C1CCN(C(=O)[C@@H]2CCCN2C(=O)OC(C)(C)C)CC1)C(=O)NCc1ccc(F)cc1	none (no result: DAX1 inh-1, AHR act)
CCCNC(=O)N[C@H]1C=C[C@H](CC(=O)NC2CCCCC2)O[C@@H]1CO	none (no result: DAX1 inh-1, AHR act)
CC(=O)c1ccc(Nc2ccc(-c3ccccc3F)nn2)cc1	hgDAF-12 ag 18.3, DAX1 inh-2 4.7 | DAX1 conf 13.7 | SF1 mutant ctr 6.8 | hgDAF12 conf 18.9 | LXR ag 2 inactive
CCOC(=O)C(C)Oc1ccc(NC(=O)C(Cl)Cl)cc1 (stereo not given)	none
COc1ccc(C=NNc2nc3ccccc3s2)cc1	hgDAF-12 ag 17, DAX1 inh-2 11, hcDAF-12 act 14, ssDAF-12 act 0.9 (no result: AHR act) | DAX1 conf 22 | SF1 mutant ctr 12 | LXRb hcDAF ctr inactive | hcDAF12 conf 13 | hgDAF12 conf 16 | LXR ag 2 inactive
O=C(Nc1ncccc1O)c1ccc(S(=O)(=O)Nc2ccccc2)cc1	DAX1 inh-1 11, hgDAF-12 ag 85, DAX1 inh-2 85, hcDAF-12 act 13 | DAX1 conf 112 | SF1 mutant ctr 58 | LXRb hcDAF ctr inactive | hcDAF12 conf 8.0 | hgDAF12 conf 81 | LXR ag 2 inactive
NNC(=O)c1cccc(COc2ccc3c(c2)CCC3)c1	hgDAF-12 ag 22.0, DAX1 inh-2 4.9 | DAX1 conf 14.8 | SF1 mutant ctr 5.1 | hgDAF12 conf 21.6 | LXR ag 2 inactive
O=C(/C=C/c1cccc(F)c1)N1CCc2ccccc21	hgDAF-12 ag 24, DAX1 inh-2 5.6, hcDAF-12 act 14, ssDAF-12 act 2.2 | DAX1 conf 15 | SF1 mutant ctr 8.4 | LXRb hcDAF ctr inactive | hcDAF12 conf 13 | hgDAF12 conf 22 | LXR ag 2 inactive
Cc1cccnc1NC(=S)NC(=O)c1cccs1	hgDAF-12 ag 17.7, DAX1 inh-2 7.2, hcDAF-12 act 14.2, ssDAF-12 act 2.2 | DAX1 conf 13.8 | SF1 mutant ctr 10.5 | LXRb hcDAF ctr inactive | hcDAF12 conf 14.6 | hgDAF12 conf 16.7 | LXR ag 2 inactive
Cc1cc(-c2ccncc2)n2ncc(-c3ccccc3)c2n1	hgDAF-12 ag 19, DAX1 inh-2 13, hcDAF-12 act 11, ssDAF-12 act 2.5 (no result: DAX1 inh-1, AHR act) | DAX1 conf 19 | SF1 mutant ctr 9.5 | LXRb hcDAF ctr inactive | hcDAF12 conf 11 | hgDAF12 conf 23 | LXR ag 2 inactive
N#C/C(=N\Nc1ccc(Cl)cc1)C(=N)N1CCCCC1	hgDAF-12 ag 15.5, DAX1 inh-2 5.9, hcDAF-12 act 7.8, ssDAF-12 act 1.0 | DAX1 conf 15.4 | SF1 mutant ctr 11.5 | LXRb hcDAF ctr inactive | hcDAF12 conf 6.6 | hgDAF12 conf 19.4 | LXR ag 2 inactive
COc1ccccc1OCCSc1nc2ccc([N+](=O)[O-])cc2s1	none
CC(C)(C)CC(=O)Nc1nnc(C(F)(F)F)s1	none
COc1ccc(C2=Nc3ccccc3N(C(=O)c3ccc4ncccc4c3)C2C(=O)NC(C)(C)C)cc1 (stereo not given)	hgDAF-12 ag 23.0, DAX1 inh-2 5.5, hcDAF-12 act 11.1, ssDAF-12 act 1.3 (no result: DAX1 inh-1, AHR act) | DAX1 conf 10.8 | SF1 mutant ctr 5.8 | LXRb hcDAF ctr inactive | hcDAF12 conf 11.8 | hgDAF12 conf 15.3 | LXR ag 2 inactive
Cc1ccc(NC(=S)NC(=O)C2CCCC2)c(Br)c1	hgDAF-12 ag 15, DAX1 inh-2 9.3, hcDAF-12 act 6.3 | DAX1 conf 9.5 | SF1 mutant ctr 4.7 | hgDAF12 conf 21 | LXR ag 2 inactive
CCOc1ccc(/C=N/NC(=O)Nc2ccccc2)cc1	hgDAF-12 ag 19, DAX1 inh-2 6.6, AHR act 61 | DAX1 conf 9.2 | SF1 mutant ctr 5.2 | hgDAF12 conf 20 | LXR ag 2 inactive
CN(C(=O)Nc1ccccc1)C1CCCCC1	none
